Assay outcomes deposited in PubChem by National Center for Advancing Translational Sciences (NCATS).
The full list was thinned out, with hits kept by preference.
GRP78 ERSR act: qHTS for Inducers of the Endoplasmic Reticulum Stress Response (ERSR) in Human Glioma: qHTS; U87-MG GRP78 promoter luciferase reporter, 16 h; Potency, µM, for inactives: top-dose activation, usual class: activators; 420,000 compounds, 0.02% hits; further: series mostly up to about 76 µM; % of control where 0% means no effect; nearly all actives have a fitted effect of over 35% in size
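ERSR induction read as luciferase luminescence (Bright-Glo, 10 min at room temperature) in stably transfected human U87-MG glioma cells exposed to compounds for 16 h, using GRP78 as sensor.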
G9a block: qHTS Assay for Inhibitors of Histone Lysine Methyltransferase G9a | Potency, µM (highest dose often 102 µM), for inactives: at the highest dose activity, negative = inhibition, most hits filed as inhibitors | G9a H3K9 monomethylation, AlphaScreen, 2 h | AID 504332, 2011 | 350,000 compounds, 8.8% hits | Histone-lysine N-methyltransferase EHMT2 (Homo sapiens), Q96KQ7; further: on the % scale 0 is the no-effect control and ±100 the full control effect; nearly all actives have a fitted effect of over 75% in size
Target sequence (Q96KQ7 913-1193 limits assumed): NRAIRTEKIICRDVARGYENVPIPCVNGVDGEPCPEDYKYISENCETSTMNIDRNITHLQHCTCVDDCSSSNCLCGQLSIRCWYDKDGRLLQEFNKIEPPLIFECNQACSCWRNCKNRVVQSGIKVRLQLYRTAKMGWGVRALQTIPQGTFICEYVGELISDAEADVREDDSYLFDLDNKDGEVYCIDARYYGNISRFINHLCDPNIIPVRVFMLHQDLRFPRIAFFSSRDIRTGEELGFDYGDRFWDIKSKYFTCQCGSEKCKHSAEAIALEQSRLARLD
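Readings reflect AlphaScreen signal from monomethyl-H3K9 antibody detection. HMT at 20 nM; substrate b-H3K9 500 nM; cofactor SAM 20 uM; 2 h RT reaction; compounds tested as titrations in qHTS with 15 min preincubation.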
VDR inh: Inhibitors of the vitamin D receptor (VDR): qHTS | Potency, µM, for the others: max response, negative = inhibition, usual class: inhibitors | AID 504847, 2011 | 400,000 compounds, 0.93% hits | VDR-SRC2-3 peptide fluorescence polarization, 2 h | Vitamin D3 receptor (Homo sapiens), P11473; further: on the % scale 0 is the no-effect control and ±100 the full control effect
Target sequence (P11473 whole entry, looked up): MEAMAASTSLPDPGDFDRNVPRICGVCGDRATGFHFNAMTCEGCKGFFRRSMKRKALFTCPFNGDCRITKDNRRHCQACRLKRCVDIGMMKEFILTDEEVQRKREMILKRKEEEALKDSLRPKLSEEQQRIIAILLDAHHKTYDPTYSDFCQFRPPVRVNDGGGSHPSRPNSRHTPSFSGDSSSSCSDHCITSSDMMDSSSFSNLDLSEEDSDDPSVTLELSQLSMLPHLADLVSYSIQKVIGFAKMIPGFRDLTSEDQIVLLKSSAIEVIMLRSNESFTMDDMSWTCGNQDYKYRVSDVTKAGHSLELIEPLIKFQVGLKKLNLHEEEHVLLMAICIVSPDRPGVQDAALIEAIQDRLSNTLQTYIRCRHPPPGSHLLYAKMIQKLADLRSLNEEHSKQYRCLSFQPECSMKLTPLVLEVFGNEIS
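Signal is fluorescence polarization, reporting how far test compounds block the interaction of VDR with the SRC2-3 coregulator peptide after a 2 h room-temperature incubation.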
Sfp PPTase inh: qHTS Assay for Inhibitors of Bacillus subtilis Sfp phosphopantetheinyl transferase (PPTase) | Biochemical Sfp PPTase activity, qHTS | Potency, µM, for the others: largest response in the series, negative = inhibition, usual class: inhibitors | 310,000 compounds, 3.5% hits | AID 1490, 2009;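 further: the enzyme is Sfp with the accession as filed and its product quenches rhodamine fluorescence; 0% = enzyme reaction without inhibitor and -100% = no enzyme wells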
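After 15 min at room temperature with compound, 15 nM Sfp received 5 uM rhodamine-CoA plus 12.5 uM BHQ-2-ybbR (50 mM Hepes pH 7.6, 10 mM MgCl2). Rate came from the fluorescence difference over 30 min, ex 525/em 598 nm.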
12-LOX inh: Primary qHTS assay for inhibitors of human arachidonate 12S-lipoxygenase (ALOX12): Round 2. AID 1671190, 2021. purified 12hLO, xylenol orange hydroperoxide absorbance. Potency, µM (titrated, usually from 108 µM), for inactives: at the highest dose activity change, negative = inhibition, usual class: inhibitors. 580,000 compounds, 1.1% hits. Polyunsaturated fatty acid lipoxygenase ALOX12 (Homo sapiens), P18054; further: on the % scale 0 is the no-effect control and ±100 the full control effect
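Purified human 12hLO (150 nM final) in 25 mM Hepes, 0.01% Triton X-100, pH 7.0 was preincubated 15 min at room temperature with compound. Then 40 uM arachidonic acid was added, 30 min. Hydroperoxide was read by Fe-XO absorbance ratio 573/405 nm.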
Numbers without * were called inactive; ? = inconclusive; / = not tested or not shown; [ ] = dose if it differs, or a comment. The call rests on the fitted dose curve; in most records, active means well fitted curve in the direction sought with a large enough effect; inconclusive means small, poorly fitted or top-dose-only effect, or another doubt; inactive means no such curve, though single readings can be large; an effect the other way counts as inactive or inconclusive. Potency means the concentration at half of the fitted maximal effect.

SMILES	GRP78 ERSR act	G9a block	VDR inh	Sfp PPTase inh	12-LOX inh
CCn1c2ccccc2c2cc(NC(=O)CN3CCCC3)ccc21	-0.5%	?	-1.2%	5.5%	5.7%
COc1ccc(C(=O)N2CCN(Cc3nc(N)c4ccccc4n3)CC2)cc1	/	/	/	/	5.6%
CCC(=O)N1CCc2c(sc3ncnc(NCc4ccccc4)c23)C1	/	/	/	/	-8.0%
CSc1nsc(/C=C/Nc2ccc(F)cc2)c1C#N	-3.5%	50.1µM*	?	?	?
O=S(=O)(c1ccc(Oc2ccc3ccccc3c2)nc1)N1CCOCC1	/	/	/	/	-38.4%
O=C(NC(=S)N1CCCCCC1)c1cccc([N+](=O)[O-])c1	0.5%	33.0%[2.33 µM]	2.9%	/	-9.2%
CN(C(=S)Nc1cccnc1)c1ccc(O)cc1	-0.8%	1.58µM*	-14.7%	?	?
CN(Cc1ccc(F)cc1)C(=O)c1ccc(Cl)c(S(=O)(=O)NC2CC2)c1	/	/	/	/	20.0%
Cn1c2ccccc2c(=O)c2ccc(C#CC3(N)CCCCC3)cc21	-3.6%	39.8µM*	-18.9%	-15.5%	?
CC(C(=O)N1CCCCCC1)N1CCC(c2nc3ccccc3o2)CC1 (stereo unspecified)	/	/	/	/	17.3%
CC(c1cc2ccccc2o1)N(C)Cc1nnc(-c2ccccc2)o1 (stereo unspecified)	/	/	/	/	21.6%
COCCn1c(CN2CCc3ccccc3C2)nc2c1c(=O)n(C)c(=O)n2C	-4.8%	/	-6.7%	9.3%	5.9%
CC(C)=CC(=O)NC(C)c1cc(C)sc1C (stereo unspecified)	/	/	/	/	-2.3%
COC(=O)C1=CN(c2cccc(C)c2)C=C(C(=O)OC)C1c1cc(OC)c(O)c([N+](=O)[O-])c1	0.0%	12.6µM*	6.3%	-17.4%	?
O=C1NN(c2ccccc2)C(=O)/C1=C\c1ccc(-c2cc([N+](=O)[O-])ccc2O)o1	-1.8%	/	-2.3%	79.4µM*	?
CC1CC(C)CN(C2CCN(Cc3cccnc3)CC2)C1 (stereo unspecified)	/	2µM*	/	?	?
Cc1noc2nc(-c3ccccc3F)cc(C(=O)NCc3ccccc3)c12	/	/	/	/	-38.6%
CCn1c(SC(C)C(=O)Nc2nc(C)c(C)s2)nnc1-c1ccc(F)cc1 (stereo unspecified)	/	/	/	/	0.3%
COc1ccc(C(CC(=O)N2CCCC2)c2c(OC)cc(OC)c3c(-c4ccccc4)cc(=O)oc23)cc1 (stereo unspecified)	-5.2%	14.3%[12.7 µM]	-0.9%	-25.9%	?
CCN(CC)S(=O)(=O)c1ccc2c(c1)nc(CCC(=O)Nc1ccc(N3CCOCC3)cc1)n2C	0.9%	44.7µM*	-11.3%	-27.1%	6.1%
Nc1oc2ccccc2c(=O)c1-c1cccc2ccccc12	/	/	/	/	7.2%
Cc1c(C(=O)NCc2n[nH]c(=S)n2-c2ccc(F)cc2)cccc1[N+](=O)[O-]	-2.5%	10µM*	-9.0%	20.3%	-0.9%
Cc1ccccc1OCCNCC(C)O (stereo unspecified)	-3.5%	14.1µM*	-0.9%	-7.8%	?
COc1cc(SC)ccc1C(=O)Nc1nnc(C(F)(F)F)s1	/	/	/	/	1.1%
Nc1ncnc(Nc2ccccc2Cl)c1[N+](=O)[O-]	/	/	/	/	12.6%
SMILES	GRP78 ERSR act	G9a block	VDR inh	Sfp PPTase inh	12-LOX inh
COc1ccc2c(c1)c1ncn(Cc3ccco3)c(=O)c1n2C	-3.3%	1.2%[0.501 µM]	0.1%	17.8µM*	-8.6%
CN(C)C(=O)CN1CCCC1c1ccc2c(c1)OCCO2 (stereo unspecified)	/	/	/	/	-42.9%
CCOC(=O)c1[nH]c2ccc(OC)cc2c1NC(=O)c1ccc(OC)c(OC)c1	-4.1%	50.1µM*	6.9%	-6.1%	-20.9%
Cc1cc(C(=O)COC(=O)c2ccc3c(c2)OCO3)c(C)n1CC1CCCO1 (stereo unspecified)	-3.9%	50.1µM*	2.8%	-1.8%	-15.0%
CCN(CC)C(=O)C1CCCN(Cc2ccc(N(C)C)cc2)C1 (stereo unspecified)	-4.4%	14.1µM*	-10.4%	-12.1%	-4.8%
C[C@H](CN1c2ccccc2Sc2cccnc21)N(C)C	-3.4%	?	-26.5%	12.7%	/
COCc1nnc(NC(=O)C2CCN(C(=O)c3ccco3)CC2)s1	-3.5%	12.6µM*	-7.5%	50.1µM*	-15.2%
O=C(CC1CCCC1)N1CCCC(c2noc(COc3ccccc3F)n2)C1 (stereo unspecified)	/	/	/	/	13.9%
Cc1cc(NC(=O)Cn2c(=O)n(-c3ccc(C)c(C)c3)c(=O)c3sccc32)no1	/	/	/	/	3.8%
Cc1cccc(N(CC(=O)NCCSCc2ccco2)S(=O)(=O)c2ccccc2)c1	-2.6%	16.8%[12.7 µM]	-8.7%	56.2µM*	0.0%
Cc1ccc(NC(=O)N2CC3CCCN3c3ccccc32)cc1Cl (stereo unspecified)	-1.3%	8.91µM*	2.8%	/	-22.8%
CCCC(=O)N1Cc2ccccc2CC2(CCN(C)C2)C1 (stereo unspecified)	/	/	/	/	-0.6%[12.5 µM]
COc1ccc(N2Nc3n[nH]c(N)c3N2)cc1	-1.1%	7.94µM*	-9.2%	2.6%	13.4%
CC(C)N1C(=O)C2C(c3ccccc3O)NC(C)(C(=O)O)C2C1=O (stereo unspecified)	-1.5%	1.9%	-5.3%	20µM*	21.9%
COc1cc2c(cc1OC)C(CC#N)=NC(C)(C)C2	-0.3%	?	2.1%	79.4µM*	/
CC(=O)N1CC=C2C(C#N)=C(N)C(C#N)(C#N)[C@H](c3ccoc3)[C@H]2C1	-3.7%	?	-24.3%	7.2%	-7.8%
COc1ccc(-c2cn3cccnc3n2)cc1NC(=O)c1ccc(Br)o1	-4.8%	2.82µM*	8.7%	?	1.6%
Cc1ccc(S(=O)(=O)Nc2nc(C)c(C(=O)Nc3ccccc3)s2)cc1	-1.7%	?	7.8%	26.0%	?
N#Cc1nc(-c2cccs2)oc1NCc1ccc(Cl)cc1	-0.4%	7.94µM*	-22.0%	-22.6%	0.0%
Cc1cc(CSc2nnc(-c3cccnc3)n2Cc2ccccc2)no1	/	/	/	/	-6.7%
COC(=O)c1cc(NC(=O)c2ccc(OC)cc2)c(=O)oc1C	2.0%	-26.4%	1.7%	-12.6%	-0.3%
COc1ccc(OC)c(C2C(C(=O)c3ccco3)=C(O)C(=O)N2CC2CCCO2)c1 (stereo unspecified)	1.2%	50.1µM*	15.7%	-0.6%	?
O=C(Sc1cccc2cccnc12)c1ccccc1Cl	/	/	/	/	-18.1%
O=C(COC(=O)c1cn(-c2ccccc2)nc1-c1ccccc1)c1ccc([N+](=O)[O-])cc1	/	2.51µM*	/	2.8%	/
Cc1ccc(CCNC(=O)C2CCCC2)o1	/	/	/	/	-27.0%
CN(C)CCCOC(=O)c1ccc(Br)cc1	-2.1%	44.7µM*	-0.2%	2.9%	11.6%
O=S(=O)(NCc1ccccc1F)c1ccc2c(c1)OCCO2	/	/	/	/	-27.4%
